Compounds with a hit are over-represented: about 5.3% of the library has one in this group of screens.
BAZ2B inh: qHTS Assay for Inhibitors of BAZ2B. AlphaScreen BAZ2B-H3K14Ac peptide displacement. Bromodomain adjacent to zinc finger domain protein 2B (Homo sapiens), Q9UIF8. 360,000 tested, 4.4% active. Potency, µM (titrated, usually from 114 µM), inactives show top-dose activity change, negative = inhibition, actives largely listed as inhibitors. AID 504333, 2011; note: potency is the fitted concentration of half-maximal effect; % is set by controls: 0 for no effect and ±100 for the full control effect; nearly all actives have a fitted effect of over 60% in size
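In this displacement format the biotinylated H3(5-23) peptide acetylated at Lys14 serves as ligand at 50 nM, with BAZ2B at 50 nM in PBS pH 7.4 containing 0.01% Tween-20. Donor and acceptor beads are 10 ug/mL final.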
Six1-Eya2 blk: qHTS Assay for Inhibitors of the Six1/Eya2 Interaction | AlphaScreen GST-Six1/His-Eya2 binding, biochemical; stronger effect = lower value | activity change, % (concentration not given with the values) | 360,000 tested, 0.56% active | Homeobox protein SIX1 (Homo sapiens) + Protein phosphatase EYA2 (Homo sapiens), … | AID 651725, 2012; in the data active = activity change below about -65%; inconclusive = mostly about -30% to -63%; note: % is set by controls: 0 for no effect and ±100 for the full control effect
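Compounds are tested against tagged Six1 and Eya2 proteins bridged by glutathione donor and nickel acceptor beads; after a one-hour incubation at 37 °C without light, AlphaScreen emission is recorded.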
HP1b chromo inh: HTS for Inhibitors of HP1-beta Chromodomain Interactions with Methylated Histone Tails | AlphaScreen HP1-beta / biotin-H3K9me3 peptide binding | Potency, µM (highest dose often 114 µM), inactives show at the highest dose activity change, negative = inhibition, usual class: inhibitors | 390,000 tested, 0.56% active; note: potency is the fitted concentration of half-maximal effect; nearly all actives have a fitted effect of over 70% in size
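AlphaScreen: HP1-beta (50 nM) preformed 30 min with biotin-H3(1-18)K9me3 peptide (50 nM) in PBS pH 7.4, 0.01% Tween-20. Compound added for 30 min at RT, then streptavidin donor/nickel chelate acceptor beads (10 ug/mL) for 30 min.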
CtBP-E1A blk: qHTS Assay for Inhibitors of the CtBP/E1A Interaction; AID 651724, 2012; activity change, % (test concentration not listed); AlphaScreen GST-E1A/His-CtBP binding, 1536-well; stronger effect = lower value; CtBP / adenovirus E1A interaction (AlphaScreen); 340,000 tested, 0.49% active; in the data active = activity change below about -65%; inconclusive = mostly about -30% to -63%; note: % is set by controls: 0 for no effect and ±100 for the full control effect
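AlphaScreen with 125 nM GST-E1A and 125 nM His-CtBP (5X stocks) in Tris pH 8.0, 300 mM NaCl, BSA, Tween 20, TCEP. Compounds preincubated 2 h at 37 deg C, then glutathione donor/nickel acceptor beads added for 1 h at 37 deg C in dark.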
TDP1 inh: qHTS Assay for Inhibitors of Tyrosyl-DNA Phosphodiesterase (TDP1). recombinant TDP1, AlphaScreen DNA substrate cleavage. Potency, µM (top dose mostly 130 µM), without a hit: at the top dose activity change, negative = inhibition, actives largely listed as inhibitors. Tyrosyl-DNA phosphodiesterase 1 (Homo sapiens), Q9NUW8. 350,000 tested, 0.28% active; note: potency is the fitted concentration of half-maximal effect; % is set by controls: 0 for no effect and ±100 for the full control effect; nearly all actives have a fitted effect of over 40% in size
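AlphaScreen read-out: signal falls as enzyme removes the 3' tyrosine-FITC from a 5'-biotinylated DNA oligo (15 nM, 5 min, RT). Enzyme was E. coli-made recombinant Tdp1 at 1 nM, exposed to compound for 15 min beforehand; beads 10 ug/ml, 10 min.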
JMJD2A Tudor: qHTS Assay for Inhibitors of JMJD2A-Tudor Domain | Lysine-specific demethylase 4A (Homo sapiens), O75164 | AlphaScreen JMJD2A-Tudor / H3K4me3 peptide binding | Potency, µM (titrated, usually from 114 µM), for inactives: at the top dose activity change, negative = inhibition, most hits filed as inhibitors | 390,000 tested, 4.4% active | AID 504339, 2011; note: potency is the fitted concentration of half-maximal effect; % is set by controls: 0 for no effect and ±100 for the full control effect; nearly all actives have a fitted effect of over 50% in size
Target sequence (O75164 whole entry, looked up, the tested form may be a part): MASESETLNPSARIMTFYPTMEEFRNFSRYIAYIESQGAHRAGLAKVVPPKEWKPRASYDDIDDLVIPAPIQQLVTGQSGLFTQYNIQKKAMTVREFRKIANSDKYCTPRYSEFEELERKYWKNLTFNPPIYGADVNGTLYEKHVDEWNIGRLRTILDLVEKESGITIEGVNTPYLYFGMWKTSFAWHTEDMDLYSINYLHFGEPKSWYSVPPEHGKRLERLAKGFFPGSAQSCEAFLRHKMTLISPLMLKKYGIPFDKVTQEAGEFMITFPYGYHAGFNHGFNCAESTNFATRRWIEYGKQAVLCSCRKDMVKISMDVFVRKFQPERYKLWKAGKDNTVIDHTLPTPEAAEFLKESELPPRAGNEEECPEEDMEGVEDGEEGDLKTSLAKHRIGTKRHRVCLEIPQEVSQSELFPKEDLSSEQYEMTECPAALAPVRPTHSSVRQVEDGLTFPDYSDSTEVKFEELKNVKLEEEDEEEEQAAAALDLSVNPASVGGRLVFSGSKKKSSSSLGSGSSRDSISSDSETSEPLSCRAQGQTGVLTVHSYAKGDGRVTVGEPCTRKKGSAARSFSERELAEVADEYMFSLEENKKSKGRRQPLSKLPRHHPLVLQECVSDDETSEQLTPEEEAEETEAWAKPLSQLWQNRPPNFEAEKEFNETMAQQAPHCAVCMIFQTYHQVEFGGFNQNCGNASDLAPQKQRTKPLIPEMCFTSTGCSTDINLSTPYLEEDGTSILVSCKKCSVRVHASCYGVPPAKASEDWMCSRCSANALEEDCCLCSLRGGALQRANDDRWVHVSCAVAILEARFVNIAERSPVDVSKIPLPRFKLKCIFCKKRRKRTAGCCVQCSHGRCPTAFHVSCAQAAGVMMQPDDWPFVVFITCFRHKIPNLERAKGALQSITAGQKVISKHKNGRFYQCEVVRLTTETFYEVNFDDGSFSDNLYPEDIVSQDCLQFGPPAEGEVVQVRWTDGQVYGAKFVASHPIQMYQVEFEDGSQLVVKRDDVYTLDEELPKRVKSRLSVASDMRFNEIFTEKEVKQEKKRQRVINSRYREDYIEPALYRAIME
* hit, by the source's call; ? = inconclusive; / = not tested or not shown; [ ] = dose if it differs, or a comment. Unless noted, calls come from the whole dose curve; as a rule, active = well fitted inhibition curve with a large enough effect; inconclusive = small, poorly fitted or top-dose-only effect; inactive = no such curve, though single readings can be large or run the other way.

SMILES	BAZ2B inh	Six1-Eya2 blk	HP1b chromo inh	CtBP-E1A blk	TDP1 inh	JMJD2A Tudor
NC(Cc1ccc(O)c([N+](=O)[O-])c1)C(=O)O (stereo not drawn)	50.1µM*	3.9	-5.5%	5.5	-4.6%	?
CCN(CCO)Cc1csc2cc(C)ccc12	-0.2%	2.0	44.6%	7.0	-2.2%	4.9%
O=C(O)c1ccc(N=N/C(=N\Nc2ccc(C(=O)O)cc2)c2ccccc2)cc1	28.2µM*	?	?	-22.0	-3.6%	50.1µM*
CC1=C(C(=O)Nc2cccc(F)c2)C2(CCCCCC2)OC1=O	-1.0%	/	12.7%	/	-2.5%	-17.8%
COCCCNC(=O)c1cnn(-c2ccccc2Cl)c1C1CCN(C(=O)OC(C)(C)C)CC1	9.9%[57.1 µM]	/	50.2%	/	3.2%	-16.8%
Cc1cc(C)c2c(=O)cc(CSc3nnc(-c4ccccc4)n3C)[nH]c2c1	1.9%	/	27.7%[57 µM]	/	5.4%	2.3%
COc1cc(C(=O)N2CCN(C(=O)c3ccco3)CC2)cc(OC)c1OC	-4.9%	-0.7	23.4%	2.9	0.0%	-0.4%
CCNC(=O)c1c(NC(=O)Cc2coc3cc(C)ccc23)sc2c1CCCC2	-3.0%	/	33.8%	/	3.7%	-3.1%
O=S(=O)(Nc1cccc2cccnc12)c1ccccc1	?	-66.2*	24.5%[57 µM]	-84.4*	1.5%	-15.1%
O=C(CCc1nnc2ccc(NCc3ccco3)nn12)N1CCCCC1	?	0.0	14.2%	3.6	/	-17.9%
O=C1CCCC2=C1C1(CCC1)N=C(Nc1nc3ccccc3o1)N2	/	/	/	/	1.4%	-23.1%
Cc1cc(Cl)ccc1NC(=O)Cn1nnc2sc(-c3ccccc3)cc2c1=O	-0.1%	/	65.2%	/	0.0%	-1.9%
COc1ccc2nc(NC(=O)c3cc(=O)c4ccccc4o3)sc2c1	0.3%	/	57.6%	/	6.1%	-34.0%
COc1ccc(CN2CCN(S(=O)(=O)c3ccc(F)cc3)CC2)c(OC)c1OC	?	-1.5	-49.3%	3.0	-8.0%	1.41µM*
c1ccc2c(OCCCCN3CCOCC3)cccc2c1	50.1µM*	-11.3	?	-5.5	/	3.55µM*
CCCN1C(=O)C(O)(CC(=O)c2cccc(OC)c2)c2ccccc21 (stereo not drawn)	56.2µM*	7.3	-39.0%	5.3	9.1%	?
COc1ccc2c(c1)c1c(c(=O)n(-c3ccccc3C)c(=O)n1Cc1c(F)cccc1Cl)n2C	-2.0%	/	35.0%	/	5.6%	-11.4%
O=C(CN1C(=O)C2(SCC(=O)N2c2ccc(F)cc2)c2ccccc21)NC1CCCCC1 (stereo not drawn)	2.4%[57.1 µM]	/	31.9%	/	-1.1%	-5.2%
O=C(CN1CCCCC1)N1CCCc2ccccc21	50.1µM*	2.1	?	8.9	-5.6%	2.51µM*
CCn1c2ccccc2c2cc(CN3CCN(Cc4ccccc4F)CC3)ccc21	15.8µM*	/	?	/	-4.8%[12.3 µM]	3.98µM*
c1ccc(-c2nc3ccccc3[nH]2)nc1	-7.0%	?	21.8%	-4.4	0.0%	?
Oc1ccc(N2CCN(CC(O)c3ccccc3)CC2)cc1 (stereo not drawn)	-34.6%	3.1	?	-0.5	2.6%	56.2µM*
CC1CCN(CCCCOc2ccc(C(C)(C)C)cc2)CC1	?	-0.4	?	-0.3	/	20µM*
